# Several values for one entry are separate records, joined by “and”; a condition that tells them apart may be missing. Equal entries are not always repeated. Results filed as inconclusive are left out. More than one record can exist for a structure, and the calls need not agree. Activity calls are given as the source filed them. Unless noted, calls come from the whole dose curve; as a rule, active = well fitted curve in the direction sought with a large enough effect; inconclusive = small, poorly fitted or top-dose-only effect, or another doubt; inactive = no such curve, though single readings can be large; an effect the other way counts as inactive or inconclusive.
# Assays:
# [1] = biological target: Cytochrome P450 3A4 (Homo sapiens) (UniProt P08684); assay: qHTS Assay for Inhibitors and Substrates of Cytochrome P450 3A4 (AID 884); note: nearly all actives have a fitted effect of over 50% in size; note: potency is the fitted concentration of half-maximal effect; for activity change, negative = inhibition: % is set by controls: 0 for no effect and ±100 for the full control effect
# How it was run: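 20 nM human CYP3A4 with 25 uM Luciferin-PPXE (at KM) in 200 mM KPO4, preincubated 10 min with compound; NADPH regeneration started a 60 min RT reaction. Luciferin detected by luminescence, normalized to 57 uM ketoconazole as full inhibition.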
# [2] = Confirmation and Secondary Assay for Modulators of Hemoglobin Beta Chain Splicing at IVS2 654 locus (AID 910); note: % of control where 0% means no effect
# How it was run: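 HeLa cells stably carrying EGFP interrupted by mutant beta-globin IVS2-654 intron (CMV-driven) were treated with compound for 2 days at 37C; corrected splicing was scored as total peak GFP intensity per well (488 nm excitation, 500-520 nm emission).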
# [3] = Confirmation and Secondary Assay for Modulators of Hemoglobin Beta Chain Splicing at IVS2 705 locus (AID 930);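 note: HeLa cells stably expressing the EGFP-705 splicing reporter; GFP fluorescence per well restored by corrected splicing of the IVS2-705 intron in EGFP; % of control where 0% means no effect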
# How it was run: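 Read-out: total peak GFP fluorescence per well (488 nm excitation, 500-520 nm emission) by laser-scanning cytometry. Cells: HeLa EGFP-705 splicing reporter, 2 days compound exposure in Optimem/2% FCS.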
# [4] = qHTS Assay for Lipid Storage Modulators (AID 1519; calls by dose curve); settings: Drosophila S3 cells, BODIPY lipid droplet/cell ratio, laser cytometry, cells loaded with oleic acid
# How it was run: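 Cells seeded at 5,000 per well were treated with compounds over a concentration series and loaded with oleic acid (400 uM, as added). Lipid droplet fluorescence (488 nm excitation, 500-530 nm channel) was read by laser-scanning cytometry and normalized to 20 uM Triacsin C.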
# [5] = biological target: Ubiquitin carboxyl-terminal hydrolase 1 (Homo sapiens) (UniProt O94782); assay: Inhibitors of USP1/UAF1: Pilot qHTS (AID 504865);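 note: rhodamine fluorescence freed from ubiquitin-rhodamine substrate followed over time; top concentration of the series differs between compounds; % is set by controls: 0 for no effect and ±100 for the full control effect; nearly all actives have a fitted effect of over 35% in size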
# How it was run: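 Deubiquitinase activity followed as kinetic rhodamine fluorescence release from 150 nM Ub-Rho. 1 nM USP1/UAF1 with compound, after 15 min room-temperature preincubation, in HEPES pH 7.8 buffer containing TCEP, EDTA, BSA and Tween-20.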
# [6] = biological target: Peroxisome proliferator-activated receptor alpha (Homo sapiens) (UniProt Q07869); assay: qHTS assay for small molecule agonists of the peroxisome proliferator-activated receptor alpha (PPARalpha) signaling pathway (AID 651778); settings: PathHunter PPARalpha complementation, chemiluminescence, 6 h; stronger effect = higher value; note: % of control where 0% means no effect
# How it was run: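 Cells plated at 2,000/well and held overnight at 37 C, 5% CO2, then compound added by pin tool for 6 hr; after PathHunter detection reagent and 60 min at room temperature, chemiluminescence from enzyme complementation was read.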
# [7] = qHTS assay for cell viability of HEK293 cells (AID 743288); settings: ATP luminescence (CellTiter-Glo), 18 h; max response: stronger effect = lower value; note: % is set by controls: 0 for no effect and ±100 for the full control effect; nearly all actives have a fitted effect of over 50% in size
# How it was run: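 Total intracellular ATP, measured with a luciferase-coupled reagent, indicates the number of viable HEK293 cells. Exposure to test chemicals lasts 18 h at 37 C in 1,536-well format at 2,000 cells/well.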
# [8] = biological target: ATP-dependent 6-phosphofructokinase (Trypanosoma brucei brucei) (UniProt O15648); assay: qHTS Assay to Find Inhibitors of T. brucei phosphofructokinase: hit validation (AID 492961);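 note: luminescence reports ADP formed as PFK phosphorylates fructose-6-phosphate with ATP; % is set by controls: 0 for no effect and ±100 for the full control effect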
# How it was run: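 PFK 1.25 nM, F6P 0.5 mM, ATP 0.1 mM, MgCl2 5 mM, 0.1 M TEA pH 8.0, Tween20 0.01%, BSA 0.1%; 45 min RT. ADP-Glo two-step detection, luminescence. qHTS titration; curve fitting with curve-class categorization.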
# [9] = biological target: Luciferin 4-monooxygenase (Photinus pyralis) (UniProt P08659); assay: Biochemical firefly luciferase enzyme assay for NPC (AID 624030);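 note: purified P. pyralis luciferase at 10 nM with luciferin and ATP substrate; 0% = DMSO and -100% = full luciferase inhibition by PTC124 control; nearly all actives have a fitted effect of over 70% in size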
# How it was run: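 Counter-screen for direct inhibition of the luciferase enzyme by approved-drug library compounds, run at 10 nM enzyme in 50 mM Tris acetate (final). Luminescence was read within 5 min of enzyme-buffer addition and normalized to PTC124 versus DMSO (0%).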
# [10] = qHTS profiling for inhibitors of Plasmodium falciparum proliferation (AID 504749); note: potency is the fitted concentration of half-maximal effect; nearly all actives have a fitted effect of over 60% in size; settings: P. falciparum in erythrocytes, SYBR Green DNA, 72 h
# How it was run: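 P. falciparum-infected erythrocytes (0.3% parasitemia, 2.5% hematocrit final) were exposed to compounds for 72 h at 37 C in 5% CO2, then lysed with SYBR Green buffer overnight at room temperature; parasite DNA fluorescence was normalized to artemisinin and DMSO controls.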
# [11] = biological target: Cytochrome P450 1A2 (Homo sapiens) (UniProt P05177); assay: p450-cyp1a2 (AID 410; calls by dose curve;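 note: -100% = full effect of reference inhibitor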)
# How it was run: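 Human CYP1A2 (20nM) demethylated Luciferin-ME at its Km (100uM) in 100mM KPO4. After 10 min compound preincubation, NADPH regeneration ran the reaction 60 min at room temperature. Luciferin was read by luminescence, normalized to 57 uM furafylline.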
# [12] = biological target: Glucocorticoid receptor (Homo sapiens) (UniProt P04150); assay: GR-GFP Redistribution (AID 450;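 active = compounds whose dose series gives a full or clear partial fitted curve of increased nuclear translocation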; note: potency is the fitted concentration of half-maximal effect); settings: U2OS GR-GFP nuclear translocation, laser cytometry, 2 h
# [13] = biological target: Glucocorticoid receptor (Homo sapiens) (UniProt P04150); assay: GR-EFC Redistribution (AID 451; calls by dose curve; note: potency is the fitted concentration of half-maximal effect); settings: CHO-K1 GR-EFC translocation, beta-gal luminescence, 2 h
# How it was run: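 CHO-K1 cells stably expressing nuclear-localized β-gal enzyme acceptor and GR fused C-terminally to the enzyme donor fragment; ligand-driven nuclear translocation restores β-gal by complementation. Compounds titrated up to 46 uM final, 2 h at 37 °C; luminescence read.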
# [14] = biological target: 3',5'-cyclic-AMP phosphodiesterase 4B (Homo sapiens) (UniProt Q07343); assay: qHTS Assay for Inhibitors of PDE-IV (AID 607; active = well fitted activation curve with a large enough effect in the main read-out, with a control signal flat, not every such curve was filed as active; note: % of control where 0% means no effect)
# How it was run: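 Live HEK293 cells with a modified cyclic nucleotide-gated (CNG) channel report intracellular cAMP via membrane-potential dye fluorescence (ex 535/em 590 nm). Endogenous PDE-IV was targeted. Compounds were tested at up to 22.9 uM final; RO 20-1724 100 uM served as control.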
# [15] = biological target: Cytochrome P450 3A4 (Homo sapiens) (UniProt P08684); assay: qHTS Assay for Activators of Cytochrome P450 3A4 (AID 885); note: nearly all actives have a fitted effect of over 65% in size
# How it was run: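 Quantitative HTS format: compounds preincubated with 20nM human CYP3A4 and Luciferin-PPXE substrate at KM, reaction started by NADPH regeneration, stopped after 60 min, luciferase luminescence read 20 min later.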
# [16] = biological target: DNA dC->dU-editing enzyme APOBEC-3G (Homo sapiens) (UniProt Q9HC16); assay: qHTS for inhibitors of Vif-A3G interactions: Validation (AID 588379); note: 0% is about no effect
# How it was run: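 HeLa cells stably expressing Vif and A3G-eYFP, 700 cells/well, incubated overnight at 37 deg C, then exposed to compound overnight at 37 deg C. Inhibition of Vif-mediated degradation read as increased yellow fluorescence (Ex 488/Em 500-530) by laser-scanning cytometry.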
# [17] = NFAT Signaling Pathway (AID 444; active = well fitted curve in either direction with a large enough effect, not every such curve was filed as active;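 note: carbachol stimulus at about its EC50 of 1 µM final; % is set by controls: 0 for no effect and ±100 for the full control effect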); settings: Jurkat NFAT-bla M1, carbachol, beta-lactamase ratio, 5 h; at 17.2 µM (top of the series)
# How it was run: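 Jurkat cells carrying an NFAT-driven β-lactamase reporter and co-transfected muscarinic M1 receptor were treated with compound plus carbachol (1 uM final, an EC50 level) for 5 h at 37 °C. CCF4 loading followed for 1 h at RT; 460/530 nm ratio gave %activity.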
# [18] = biological target: Mitogen-activated protein kinase 10 (Mus musculus) (UniProt Q61831); assay: JNK3 AlphaScreen Assay (AID 530; active = well fitted curve in either direction with a large enough effect, not every such curve was filed as active;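 note: kinase came from lysate of stimulated human HepG2 cells; signal reports phosphorylation of biotinylated GST-cJun 1-79 at Ser73 with 10 µM ATP; % is set by controls: 0 for no effect and ±100 for the full control effect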)
# How it was run: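 JNK3 came from HepG2 lysates pre-activated with IL-1beta and TNF-alpha and phosphorylated biotinylated GST-cJun (1-79) at 10 uM ATP, pH 7.6, room temperature. Compounds were titrated. AlphaScreen signal used anti-phospho-cJun (Ser73) antibody.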
# [19] = measured here: cell count channel max response
# [20] = measured here: lipid channel max response
# Sequence of Cytochrome P450 3A4 (Homo sapiens) (P08684 whole entry, looked up): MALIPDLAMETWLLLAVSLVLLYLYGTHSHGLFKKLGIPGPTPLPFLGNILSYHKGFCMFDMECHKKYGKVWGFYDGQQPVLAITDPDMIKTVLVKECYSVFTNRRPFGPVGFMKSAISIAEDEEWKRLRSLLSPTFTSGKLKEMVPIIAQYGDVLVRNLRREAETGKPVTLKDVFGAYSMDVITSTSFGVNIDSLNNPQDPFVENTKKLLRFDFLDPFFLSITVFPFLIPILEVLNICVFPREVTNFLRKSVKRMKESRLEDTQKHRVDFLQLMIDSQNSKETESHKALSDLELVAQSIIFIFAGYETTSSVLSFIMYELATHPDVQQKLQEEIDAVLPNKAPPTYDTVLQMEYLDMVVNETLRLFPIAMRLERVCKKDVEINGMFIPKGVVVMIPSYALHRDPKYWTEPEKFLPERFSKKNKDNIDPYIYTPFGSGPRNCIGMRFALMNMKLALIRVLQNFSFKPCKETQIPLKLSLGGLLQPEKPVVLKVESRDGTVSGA
# Sequence of Ubiquitin carboxyl-terminal hydrolase 1 (Homo sapiens) (O94782 whole entry, looked up): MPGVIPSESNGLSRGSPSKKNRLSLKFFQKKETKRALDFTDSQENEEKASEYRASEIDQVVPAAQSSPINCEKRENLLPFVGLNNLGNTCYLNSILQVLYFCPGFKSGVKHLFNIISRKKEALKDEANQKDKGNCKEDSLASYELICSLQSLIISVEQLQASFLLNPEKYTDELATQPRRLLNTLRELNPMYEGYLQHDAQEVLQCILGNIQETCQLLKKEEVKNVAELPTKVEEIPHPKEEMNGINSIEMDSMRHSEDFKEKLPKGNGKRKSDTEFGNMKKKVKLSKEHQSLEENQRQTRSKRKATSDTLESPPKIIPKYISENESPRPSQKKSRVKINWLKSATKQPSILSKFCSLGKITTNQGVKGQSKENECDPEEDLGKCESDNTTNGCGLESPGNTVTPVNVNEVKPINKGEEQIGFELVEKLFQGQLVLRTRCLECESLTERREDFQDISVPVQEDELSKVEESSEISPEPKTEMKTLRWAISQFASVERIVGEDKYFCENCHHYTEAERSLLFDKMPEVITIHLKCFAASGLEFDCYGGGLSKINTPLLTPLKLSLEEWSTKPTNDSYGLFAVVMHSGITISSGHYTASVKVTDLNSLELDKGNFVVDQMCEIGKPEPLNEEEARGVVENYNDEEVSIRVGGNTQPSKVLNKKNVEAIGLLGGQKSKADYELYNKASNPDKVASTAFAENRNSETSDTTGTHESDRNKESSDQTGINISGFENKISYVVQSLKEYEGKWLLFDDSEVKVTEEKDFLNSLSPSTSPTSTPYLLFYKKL
# Sequence of Glucocorticoid receptor (Homo sapiens) (P04150 whole entry, looked up, the tested form may be a part): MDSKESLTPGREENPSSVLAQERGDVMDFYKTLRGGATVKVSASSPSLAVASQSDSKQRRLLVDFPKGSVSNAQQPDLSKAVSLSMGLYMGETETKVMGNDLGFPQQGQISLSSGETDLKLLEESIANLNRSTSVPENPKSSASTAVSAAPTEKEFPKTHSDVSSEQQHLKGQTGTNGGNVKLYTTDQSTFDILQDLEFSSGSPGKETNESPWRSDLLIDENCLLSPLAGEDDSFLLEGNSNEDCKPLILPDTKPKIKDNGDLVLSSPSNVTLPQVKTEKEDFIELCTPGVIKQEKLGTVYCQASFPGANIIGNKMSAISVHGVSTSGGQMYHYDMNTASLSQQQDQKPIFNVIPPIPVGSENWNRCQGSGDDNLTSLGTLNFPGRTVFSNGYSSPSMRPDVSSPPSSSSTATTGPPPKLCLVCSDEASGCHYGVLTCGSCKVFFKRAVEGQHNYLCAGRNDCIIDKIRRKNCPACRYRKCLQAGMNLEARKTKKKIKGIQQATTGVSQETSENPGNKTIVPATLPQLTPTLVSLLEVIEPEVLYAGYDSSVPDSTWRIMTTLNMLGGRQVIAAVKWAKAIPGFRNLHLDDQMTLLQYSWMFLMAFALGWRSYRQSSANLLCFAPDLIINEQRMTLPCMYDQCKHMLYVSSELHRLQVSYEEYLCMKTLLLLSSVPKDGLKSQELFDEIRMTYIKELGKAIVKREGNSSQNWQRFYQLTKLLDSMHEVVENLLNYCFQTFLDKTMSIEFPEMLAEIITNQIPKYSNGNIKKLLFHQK
# Sequence of Peroxisome proliferator-activated receptor alpha (Homo sapiens) (Q07869 whole entry, looked up): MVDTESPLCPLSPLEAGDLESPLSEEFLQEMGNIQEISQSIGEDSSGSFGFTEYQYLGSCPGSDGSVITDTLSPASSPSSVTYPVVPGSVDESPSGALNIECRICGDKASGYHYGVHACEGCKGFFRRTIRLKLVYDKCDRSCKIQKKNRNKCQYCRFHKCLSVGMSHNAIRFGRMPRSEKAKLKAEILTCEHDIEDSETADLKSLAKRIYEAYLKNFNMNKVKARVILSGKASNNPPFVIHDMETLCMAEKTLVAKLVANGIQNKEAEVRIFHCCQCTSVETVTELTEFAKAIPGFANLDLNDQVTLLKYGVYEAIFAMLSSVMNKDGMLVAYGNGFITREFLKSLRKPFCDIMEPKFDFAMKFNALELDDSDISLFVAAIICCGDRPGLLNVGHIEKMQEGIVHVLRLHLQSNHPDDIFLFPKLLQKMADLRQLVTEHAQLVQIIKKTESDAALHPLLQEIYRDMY
# Sequence of Cytochrome P450 1A2 (Homo sapiens) (P05177 whole entry, looked up): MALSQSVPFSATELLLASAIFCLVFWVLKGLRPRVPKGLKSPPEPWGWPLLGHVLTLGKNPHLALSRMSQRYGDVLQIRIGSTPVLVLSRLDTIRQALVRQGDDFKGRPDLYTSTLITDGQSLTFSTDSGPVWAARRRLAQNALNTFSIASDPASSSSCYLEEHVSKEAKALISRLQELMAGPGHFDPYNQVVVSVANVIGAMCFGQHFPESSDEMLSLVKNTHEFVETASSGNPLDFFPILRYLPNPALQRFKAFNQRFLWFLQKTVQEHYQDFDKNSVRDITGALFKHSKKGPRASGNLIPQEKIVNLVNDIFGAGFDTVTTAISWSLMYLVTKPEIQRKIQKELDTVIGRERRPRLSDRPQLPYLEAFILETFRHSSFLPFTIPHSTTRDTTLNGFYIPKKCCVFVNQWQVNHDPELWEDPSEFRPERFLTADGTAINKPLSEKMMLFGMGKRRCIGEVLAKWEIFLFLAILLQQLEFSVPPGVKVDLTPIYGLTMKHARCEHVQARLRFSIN
# Sequence of DNA dC->dU-editing enzyme APOBEC-3G (Homo sapiens) (Q9HC16 whole entry, looked up): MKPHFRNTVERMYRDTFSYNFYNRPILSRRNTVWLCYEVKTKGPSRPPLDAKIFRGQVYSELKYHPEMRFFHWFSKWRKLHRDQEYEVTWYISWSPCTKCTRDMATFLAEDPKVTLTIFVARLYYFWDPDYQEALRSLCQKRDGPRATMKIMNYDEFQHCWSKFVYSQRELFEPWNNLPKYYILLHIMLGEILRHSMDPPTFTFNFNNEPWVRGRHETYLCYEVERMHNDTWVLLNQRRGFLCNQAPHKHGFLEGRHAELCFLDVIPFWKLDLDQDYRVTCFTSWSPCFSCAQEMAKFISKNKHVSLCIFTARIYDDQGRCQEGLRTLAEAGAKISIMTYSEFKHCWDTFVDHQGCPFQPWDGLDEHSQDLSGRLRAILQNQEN
# Sequence of 3',5'-cyclic-AMP phosphodiesterase 4B (Homo sapiens) (Q07343 whole entry, looked up): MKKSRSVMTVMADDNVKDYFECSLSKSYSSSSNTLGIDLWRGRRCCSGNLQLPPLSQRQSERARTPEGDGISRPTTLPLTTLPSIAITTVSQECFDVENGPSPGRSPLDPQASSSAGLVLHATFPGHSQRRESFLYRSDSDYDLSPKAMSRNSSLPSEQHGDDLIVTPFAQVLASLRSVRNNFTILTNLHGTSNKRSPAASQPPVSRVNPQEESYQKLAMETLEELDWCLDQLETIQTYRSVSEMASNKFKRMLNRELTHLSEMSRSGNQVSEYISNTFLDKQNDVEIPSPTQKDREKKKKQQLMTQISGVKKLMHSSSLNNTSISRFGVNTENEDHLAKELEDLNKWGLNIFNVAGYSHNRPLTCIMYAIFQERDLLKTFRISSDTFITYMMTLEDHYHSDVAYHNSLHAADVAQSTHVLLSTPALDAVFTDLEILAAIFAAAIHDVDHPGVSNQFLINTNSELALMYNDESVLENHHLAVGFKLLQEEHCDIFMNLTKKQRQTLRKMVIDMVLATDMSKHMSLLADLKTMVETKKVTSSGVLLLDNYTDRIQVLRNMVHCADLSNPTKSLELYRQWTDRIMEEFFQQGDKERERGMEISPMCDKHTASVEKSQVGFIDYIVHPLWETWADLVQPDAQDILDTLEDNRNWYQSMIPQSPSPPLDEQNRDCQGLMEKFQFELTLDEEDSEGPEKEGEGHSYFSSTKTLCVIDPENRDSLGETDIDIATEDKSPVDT
# Sequence of ATP-dependent 6-phosphofructokinase (Trypanosoma brucei brucei) (O15648 whole entry, looked up): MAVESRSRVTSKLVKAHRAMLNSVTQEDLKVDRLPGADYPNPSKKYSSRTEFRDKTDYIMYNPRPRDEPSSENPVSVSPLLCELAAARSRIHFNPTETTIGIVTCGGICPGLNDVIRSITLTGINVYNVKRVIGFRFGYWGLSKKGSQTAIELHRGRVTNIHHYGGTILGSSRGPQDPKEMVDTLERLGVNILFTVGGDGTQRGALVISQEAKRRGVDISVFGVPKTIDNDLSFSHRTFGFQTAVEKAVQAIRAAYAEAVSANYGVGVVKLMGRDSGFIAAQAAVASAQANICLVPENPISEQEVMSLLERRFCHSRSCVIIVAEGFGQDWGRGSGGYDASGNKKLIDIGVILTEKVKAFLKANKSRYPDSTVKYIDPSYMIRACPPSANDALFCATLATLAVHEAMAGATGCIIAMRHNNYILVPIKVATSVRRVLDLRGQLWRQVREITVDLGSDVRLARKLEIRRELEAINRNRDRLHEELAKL
smiles,measurement,setting,value
CCS(=O)CCSP(=O)(OC)OC (stereo not given),Potency,[1],inactive
same,Potency,[2],inactive
same,Potency,[3],inactive
same,"activity change, negative = inhibition",[4]; at 57.5 µM (top of the series),-0.0729% (inactive)
same,max response,[4]; [19],0.72%
same,max response,[4]; [20],3.47%
same,Potency,[5],inactive
same,max response,[6],-0.0185% (inactive)
same,max response,[7],-4.96% (inactive)
CCC(C)C1O[C@]2(C=CC1C)CC1CC(C/C=C(\C)[C@H](OC3CC(OC)C(O[C@H]4CC(OC)[C@@H](O)C(C)O4)C(C)O3)[C@@H](C)/C=C/C=C3\COC4C(O)C(C)=C[C@H](C(=O)O1)[C@@]34O)O2 (stereo not given in full),Potency,[1],inactive
same,Potency,[2],inactive
same,Potency,[3],inactive
same,"activity change, negative = inhibition",[4]; at 57.5 µM (top of the series),-5.38% (inactive)
same,max response,[4]; [19],-1.86%
same,max response,[4]; [20],-6.99%
same,Potency,[8],inactive
same,Potency,[9],inactive
same,Potency,[10]; parasite line A,4.47 µM (active)
same,Potency,[10]; parasite line B,8.91 µM (active)
C=C1CC[C@H](O)C/C1=C/C=C1\CCC[C@]2(C)[C@H]1CC[C@H]2[C@@H](C)CCCC(C)C,"activity change, negative = inhibition",[4]; at 25.7 µM (top of the series),0.847% (inactive)
same,max response,[4]; [19],8.85%
same,max response,[4]; [20],12%
same,Potency,[5],inactive
C[C@@H]1O[C@H](O[C@@H]2CC[C@@]3(C=O)[C@H]4CC[C@@]5(C)[C@@H](C6=CC(=O)OC6)CC[C@@]5(O)[C@@H]4CC[C@]3(O)C2)C[C@H](O)[C@@H]1O,Potency,[11],inactive
same,Potency,[12],> 20.6 µM (inactive)
same,Potency,[13],> 20.6 µM (inactive)
same,Potency,[14],inactive
same,Potency,[15],inactive
same,"activity change, negative = inhibition",[4]; at 25.7 µM (top of the series),-0.93% (inactive)
same,max response,[4]; [19],-14.4%
same,max response,[4]; [20],-15.6%
same,Potency,[5],inactive
CC1CC[C@@]2(NC1)O[C@@H]1C[C@H]3C4CC=C5C[C@@H](O)CC[C@]5(C)C4CC[C@]3(C)[C@H]1[C@@H]2C (stereo not given in full),Potency,[1],inactive
same,"activity change, negative = inhibition",[4]; at 57.5 µM (top of the series),7.46% (inactive)
same,max response,[4]; [19],-0.557%
same,max response,[4]; [20],6.71%
same,Potency,[5],inactive
same,outcome,[16],inactive
C[C@@H]1O[C@H](O[C@H]2C[C@@H](O)[C@@]3(CO)[C@H]4[C@@H](O)C[C@]5(C)[C@@H](C6=CC(=O)OC6)CC[C@]5(O)[C@H]4CC[C@]3(O)C2)[C@@H](O)[C@H](O)[C@@H]1O,"activity change, negative = inhibition",[17],-76.3% (active)
same,outcome,[18],inactive
same,"activity change, negative = inhibition",[4]; at 25.7 µM (top of the series),-0.396% (inactive)
same,max response,[4]; [19],-4.59%
same,max response,[4]; [20],-4.25%
COc1cc(C2c3cc4c(cc3C(OC(C)=O)[C@H]3COC(=O)C23)OCO4)cc(OC)c1OC (stereo not given in full),Potency,[1],inactive and 1.26 µM (active)
same,Potency,[15],inactive
same,Potency,[2],inactive
same,Potency,[3],inactive
same,"activity change, negative = inhibition",[4]; at 57.5 µM (top of the series),0.38% (inactive) and 4.56% (inactive)
same,max response,[4]; [19],26.1% and 10%
same,max response,[4]; [20],22.6% and 16.4%
same,Potency,[5],inactive
COC1C(O)C(C)O[C@H](OC2CC[C@@]3(C=O)C4CC[C@]5(C)C(C6=CC(=O)OC6)CC[C@@]5(O)C4CC[C@@H]3C2)C1O (stereo not given in full),Potency,[1],inactive
same,Potency,[2],inactive
same,Potency,[3],inactive
same,"activity change, negative = inhibition",[4]; at 57.5 µM (top of the series),3.31% (inactive)
same,max response,[4]; [19],21.5%
same,max response,[4]; [20],24.5%
same,Potency,[5],inactive
CCC(=O)Nc1ccc(Cl)c(Cl)c1,Potency,[1],15.8 µM (active)
same,Potency,[15],inactive
same,Potency,[2],inactive
same,Potency,[3],inactive
same,"activity change, negative = inhibition",[4]; at 57.5 µM (top of the series),7.8% (inactive)
same,max response,[4]; [19],9.78%
same,max response,[4]; [20],21.3%
same,Potency,[5],inactive
same,max response,[6],-0.456% (inactive)
same,max response,[7],1.17% (inactive)
CC(=O)OC1C(=O)[C@]2(C)C(O)CC3OC[C@]3(OC(C)=O)C2[C@@H](OC(=O)c2ccccc2)[C@]2(O)CC(O)C(C)=C1C2(C)C (stereo not given in full),Potency,[1],inactive
same,Potency,[2],inactive
same,Potency,[3],inactive
same,"activity change, negative = inhibition",[4]; at 57.5 µM (top of the series),0.522% (inactive)
same,max response,[4]; [19],3.27%
same,max response,[4]; [20],6.64%
same,Potency,[5],inactive

# From PubChem BioAssay (NCATS)
